Data as given in paper PMC5700166.

biological target: T1, GST-Nv-NF-kB (Ser allele) (Nematostella vectensis, UniProt A7UNT2 2-411); assay: protein-binding microarray (PBM); PBM: ~300 nM protein, 6 mM HEPES pH 7.8, 80 mM KCl, 0.5 mM EDTA, 0.5 mM EGTA, 6% glycerol, 35 ng/ul poly-dIdC, 1% milk, 1 h, room temperature; Ap Aiptasia and Nv Nematostella (sea anemones) / Co Capsaspora / Aq Amphimedon (sponge) / Dm Drosophila / Hu human; RHD is the Rel homology domain; high values mean tight binding; conditions: dsDNA, one strand shown
T1 sequence: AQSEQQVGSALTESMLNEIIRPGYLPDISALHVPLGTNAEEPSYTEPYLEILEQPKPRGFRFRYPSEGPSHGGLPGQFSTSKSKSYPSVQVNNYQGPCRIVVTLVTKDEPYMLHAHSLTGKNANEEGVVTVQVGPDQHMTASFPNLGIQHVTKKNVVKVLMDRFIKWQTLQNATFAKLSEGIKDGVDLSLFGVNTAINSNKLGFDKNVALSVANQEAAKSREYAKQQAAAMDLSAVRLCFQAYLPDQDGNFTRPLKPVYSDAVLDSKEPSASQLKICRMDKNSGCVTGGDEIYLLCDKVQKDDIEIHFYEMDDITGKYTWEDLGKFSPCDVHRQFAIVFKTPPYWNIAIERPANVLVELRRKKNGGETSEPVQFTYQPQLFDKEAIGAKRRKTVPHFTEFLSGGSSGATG

Sequence	binding signal
CCGATTAACATCAGGGGGTTAAATGATGTTAATCGGGTCTTGATTCGCTTGACGCTGCTG	4.45 z-score
CCGATTAACATCAGTGTCCCGTTTGATGTTAATCGGGTCTTGATTCGCTTGACGCTGCTG	1.48 z-score
CCGATTAACATCACAGCCCCCCCTGATGTTAATCGGGTCTTGATTCGCTTGACGCTGCTG	3.62 z-score
CCGATTAACATCAAACATCCCCCTGATGTTAATCGGGTCTTGATTCGCTTGACGCTGCTG	6.41 z-score
CCGATTAACATCAAAAACCACCCTGATGTTAATCGGGTCTTGATTCGCTTGACGCTGCTG	4.22 z-score
CCGATTAACATCAAAAGGAAATTTGATGTTAATCGGGTCTTGATTCGCTTGACGCTGCTG	1.08 z-score
CCGATTAACATCAGGGGGGGAGATGATGTTAATCGGGTCTTGATTCGCTTGACGCTGCTG	4.31 z-score
CCGATTAACATCAGATAACCCCCTGATGTTAATCGGGTCTTGATTCGCTTGACGCTGCTG	5.95 z-score
CCGATTAACATCAGGGTAATTTATGATGTTAATCGGGTCTTGATTCGCTTGACGCTGCTG	6 z-score
CCGATTAACATCACGGGGGGGGCTGATGTTAATCGGGTCTTGATTCGCTTGACGCTGCTG	2.3 z-score
CCGATTAACATCAGGATATCCCCTGATGTTAATCGGGTCTTGATTCGCTTGACGCTGCTG	6.27 z-score
CCGATTAACATCAGGAGACCCCCTGATGTTAATCGGGTCTTGATTCGCTTGACGCTGCTG	2.64 z-score
CCGATTAACATCACAGAGTCCCCTGATGTTAATCGGGTCTTGATTCGCTTGACGCTGCTG	6.04 z-score
CCGATTAACATCAGGGGCTTCCATGATGTTAATCGGGTCTTGATTCGCTTGACGCTGCTG	3.55 z-score
CCGATTAACATCAAACCTTCCCCTGATGTTAATCGGGTCTTGATTCGCTTGACGCTGCTG	5.79 z-score
CCGATTAACATCACGCGTCTACCTGATGTTAATCGGGTCTTGATTCGCTTGACGCTGCTG	1.34 z-score
CCGATTAACATCAATATCCCCCCTGATGTTAATCGGGTCTTGATTCGCTTGACGCTGCTG	6.44 z-score
CCGATTAACATCAGGGGACCCCCTGATGTTAATCGGGTCTTGATTCGCTTGACGCTGCTG	5.69 z-score
CCGATTAACATCAAGCCCCCCCCTGATGTTAATCGGGTCTTGATTCGCTTGACGCTGCTG	4.25 z-score
CCGATTAACATCAGACATGGGAATGATGTTAATCGGGTCTTGATTCGCTTGACGCTGCTG	1.34 z-score

Sequence	binding signal
CCGATTAACATCAGAACCCCCCCTGATGTTAATCGGGTCTTGATTCGCTTGACGCTGCTG	5.04 z-score
CCGATTAACATCAGGGAAACTTATGATGTTAATCGGGTCTTGATTCGCTTGACGCTGCTG	6.07 z-score
CCGATTAACATCAAAACACCCCTTGATGTTAATCGGGTCTTGATTCGCTTGACGCTGCTG	2.64 z-score
CCGATTAACATCAGATTTACCGCTGATGTTAATCGGGTCTTGATTCGCTTGACGCTGCTG	1.31 z-score
CCGATTAACATCAAGGGGGAGGGTGATGTTAATCGGGTCTTGATTCGCTTGACGCTGCTG	3.99 z-score
CCGATTAACATCAGAACATCCCCTGATGTTAATCGGGTCTTGATTCGCTTGACGCTGCTG	6.48 z-score
CCGATTAACATCAGAGTATCCCCTGATGTTAATCGGGTCTTGATTCGCTTGACGCTGCTG	5.44 z-score
CCGATTAACATCAAAAGCCCCCCTGATGTTAATCGGGTCTTGATTCGCTTGACGCTGCTG	4.86 z-score
CCGATTAACATCAAGGGGGGGAGTGATGTTAATCGGGTCTTGATTCGCTTGACGCTGCTG	4.08 z-score
CCGATTAACATCACCGCTTCCCTTGATGTTAATCGGGTCTTGATTCGCTTGACGCTGCTG	1.69 z-score
CCGATTAACATCAAAATCACCCCTGATGTTAATCGGGTCTTGATTCGCTTGACGCTGCTG	3.66 z-score
CCGATTAACATCAGGGGGGGGAATGATGTTAATCGGGTCTTGATTCGCTTGACGCTGCTG	6.53 z-score
CCGATTAACATCAGGGGGGTTACTGATGTTAATCGGGTCTTGATTCGCTTGACGCTGCTG	4.18 z-score
CCGATTAACATCACGGGAATGCCTGATGTTAATCGGGTCTTGATTCGCTTGACGCTGCTG	1.33 z-score
CCGATTAACATCAGAAAAATCCCTGATGTTAATCGGGTCTTGATTCGCTTGACGCTGCTG	5.14 z-score
CCGATTAACATCAGGGGGGAACATGATGTTAATCGGGTCTTGATTCGCTTGACGCTGCTG	6.09 z-score
CCGATTAACATCAAACTCCCCCGTGATGTTAATCGGGTCTTGATTCGCTTGACGCTGCTG	6.52 z-score
CCGATTAACATCAGCTCCCCCCCTGATGTTAATCGGGTCTTGATTCGCTTGACGCTGCTG	3.44 z-score
CCGATTAACATCAAAAATTCACCTGATGTTAATCGGGTCTTGATTCGCTTGACGCTGCTG	3.83 z-score
CCGATTAACATCAAATTTACCCCTGATGTTAATCGGGTCTTGATTCGCTTGACGCTGCTG	5.32 z-score
